Among the data in PMC7819943, “Rice protein-binding microarrays: a tool to detect cis-acting elements near promoter regions in rice” are binding signal values, retold here.

In all, about 68,000 sequences were measured (“fluorescence intensity (a.u.)”: median about 9,100, highest 2% from about 16,000 on). The entries come from a sample that favours the highest values as a whole.

For the assay, the target named is OsWRKY34 (Oryza sativa, UniProt Q0JBA9 1-250). The assay is described as follows: protein-binding microarray (RPBM); PBS, 2% BSA, 51.3 ng/ul salmon testes DNA, 50 uM zinc acetate, 200 nM TF, 25 C, 1 h; high values mean tight binding. The settings on record: protein: recombinant; tags: N-terminal polyhistidine and DsRed monomer fusion (pET32a); label: CyDye5-dUTP incorporated in the synthesized complementary strand; 3' TTTTT single-stranded linker to array surface; dsDNA, one strand shown. In outline: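 The binding signal is fluorescence intensity per array feature (arbitrary units). Readings came from an Axon 4000B scanner after a washed, 2% BSA-blocked, double-stranded custom Agilent array had been incubated for 1 h at 25 °C with 200 nM protein and 50 µM zinc acetate. The protein was a Ni–NTA-purified transcription factor fused N-terminally to polyhistidine and DsRed, expressed in E. coli BL21-CodonPlus.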
OsWRKY34, sequence (Q0JBA9 entry or part of it): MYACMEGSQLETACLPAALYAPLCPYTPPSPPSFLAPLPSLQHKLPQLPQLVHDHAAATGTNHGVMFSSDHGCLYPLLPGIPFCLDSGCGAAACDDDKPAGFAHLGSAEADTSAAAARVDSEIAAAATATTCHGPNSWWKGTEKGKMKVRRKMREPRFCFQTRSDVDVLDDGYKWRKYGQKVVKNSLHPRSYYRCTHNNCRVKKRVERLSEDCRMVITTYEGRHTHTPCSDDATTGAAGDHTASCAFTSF
With “TCATCTTGCTTTCCCCTTCTTCGCCCACGCGGCCGCGGCCCGGAGTCACCTAGTGCAG”, the binding signal is 8620 fluorescence intensity (a.u.).

“TTGTACACTTATGATTTCCTATTTTTGCATATGATTTTGTCGGAGTCACCTAGTGCAG”: the binding signal was 8050 fluorescence intensity (a.u.).

For the sequence “TTGATCCTGCTTTTAGTTATAGTTTTTGTTAGGGTGTATTCGGAGTCACCTAGTGCAG”, the binding signal is 10100 fluorescence intensity (a.u.).

As for “AACTAGGTCCCTCGGCGGTTTTGACTCCTGTTTTGTCCAACGGAGTCACCTAGTGCAG”, the binding signal was 12500 fluorescence intensity (a.u.).

For “GCCAGTTAGGGACCTAGGGACTTGGGTTGGGCGGGAACTTCGGAGTCACCTAGTGCAG”, the binding signal is 14100 fluorescence intensity (a.u.).

Turning to “CGCCCAAGCTAGCTAGTGGCCATTATCCCATGGATATTTCCGGAGTCACCTAGTGCAG”, the binding signal was 8280 fluorescence intensity (a.u.).

Take “AGGGCGCCGTCGTTCGTCATGCTGCTTCCGCCGCATCCTGCGGAGTCACCTAGTGCAG”: the binding signal was 9240 fluorescence intensity (a.u.).

For the sequence “TCGCAAGAGTTGTTGAAAGTTGACCAGCATATTGAGGCCCCGGAGTCACCTAGTGCAG”, the binding signal is 8130 fluorescence intensity (a.u.).

As for “TTTTTGTCTTATTGTTTTGTTTATTTTATTTCAGTTTATTCGGAGTCACCTAGTGCAG”, the binding signal is 9760 fluorescence intensity (a.u.).

Regarding “TTAGTTGTTACCTTTGTCTCCTTCGTTGATCCATTGAAAGCGGAGTCACCTAGTGCAG”, the binding signal was 10500 fluorescence intensity (a.u.).

With “GATGTGCCAATGGTTTCTTTCTCTTTCTTTCTCTTTAAAACGGAGTCACCTAGTGCAG”, the binding signal was 8910 fluorescence intensity (a.u.).

Take “AACCCATTTTCTGCTCTGCTCTTGCTTTGCTTTGCATTTCCGGAGTCACCTAGTGCAG”: the binding signal was 14000 fluorescence intensity (a.u.).

Take “TGTGCAGTTTTGCTGTTTATGACTAGTTTACCTGTTGTCTCGGAGTCACCTAGTGCAG”: the binding signal was 10800 fluorescence intensity (a.u.).

For the sequence “ACCTTTCCTTTCATCTCTTCCGCTGGTTTTGTGGGATATTCGGAGTCACCTAGTGCAG”, the binding signal is 12800 fluorescence intensity (a.u.).

Regarding “ATTTTTGACGCCGTTGACTTTTTTTAAATATGTTTGACCGCGGAGTCACCTAGTGCAG”, the binding signal is 46900 fluorescence intensity (a.u.).

As for “AGACGAATGGTCAAACACGTATTAAAAAGTCAACGGTGTCCGGAGTCACCTAGTGCAG”, the binding signal is 19700 fluorescence intensity (a.u.).

“TTCTTGATCTTTCTGGTTTCTACTGGTTGATTGTACACTTCGGAGTCACCTAGTGCAG”: the binding signal was 8500 fluorescence intensity (a.u.).

In the case of “GACCGACTACTCCTACAAACATTACTCAAGTCATTGCAAACGGAGTCACCTAGTGCAG”, the binding signal was 8200 fluorescence intensity (a.u.).

For the sequence “CTCCGTAAGCTCCAGCCCACTGCCACCGCTGCTCCAGCTACGGAGTCACCTAGTGCAG”, the binding signal was 8250 fluorescence intensity (a.u.).

Take “TCATCTCACGCTGTTGACTTTCTCTTTTTTTTTCGGGGAGCGGAGTCACCTAGTGCAG”: the binding signal is 18000 fluorescence intensity (a.u.).

Turning to “CAACCCCTTACTTCATCACCTACTCATGTCAACACATAGCCGGAGTCACCTAGTGCAG”, the binding signal is 8850 fluorescence intensity (a.u.).

In the case of “TGTTCGGTGGGCGAGGAGAGGAGTGGGTGGGAGTGGACTGCGGAGTCACCTAGTGCAG”, the binding signal is 8780 fluorescence intensity (a.u.).

For the sequence “CGACGTACCGTAGCCGATTTCTGTTGCTATTATCATGTTCCGGAGTCACCTAGTGCAG”, the binding signal was 9450 fluorescence intensity (a.u.).

As to “ACGTGTACGGCGCGGGGTGGAGGTGAGGGGTGGTGGGGCCCGGAGTCACCTAGTGCAG”, the binding signal was 18000 fluorescence intensity (a.u.).

As to “TTGCATTTTTGACTGTTTGCGTTGACTCCCTCACTTCTTCCGGAGTCACCTAGTGCAG”, the binding signal was 16400 fluorescence intensity (a.u.).

For the sequence “TACTATTTTTTCTCGTATTCATTATTTTGTGCATTATTTTCGGAGTCACCTAGTGCAG”, the binding signal is 17200 fluorescence intensity (a.u.).

In the case of “CAGTCTCCTCTGATGCAGTCTCGTTCTCTGTTTCTTTTTGCGGAGTCACCTAGTGCAG”, the binding signal is 10600 fluorescence intensity (a.u.).

As for “AATTCTTTTGTCGTATTATCCTATCTACTTCCACTTATAACGGAGTCACCTAGTGCAG”, the binding signal is 8560 fluorescence intensity (a.u.).
